# Compounds with a hit are over-represented: about 27% of the library has one in this group of screens.
# CYP2C9 act – human CYP2C9 activators, primary screen, biochemical, luminescence; Cytochrome P450 2C9 (Homo sapiens), P11712; activation factor at 5 µM; recombinant CYP2C9, luciferin-H conversion; hits give high values; factor 1 = untreated enzyme, 0 = blocked; actives 1.4% (n = 96,000);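 active = activation factor of 2 or more for CYP2C9 at a 5 µM dose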
# Target sequence (P11712 whole entry, looked up): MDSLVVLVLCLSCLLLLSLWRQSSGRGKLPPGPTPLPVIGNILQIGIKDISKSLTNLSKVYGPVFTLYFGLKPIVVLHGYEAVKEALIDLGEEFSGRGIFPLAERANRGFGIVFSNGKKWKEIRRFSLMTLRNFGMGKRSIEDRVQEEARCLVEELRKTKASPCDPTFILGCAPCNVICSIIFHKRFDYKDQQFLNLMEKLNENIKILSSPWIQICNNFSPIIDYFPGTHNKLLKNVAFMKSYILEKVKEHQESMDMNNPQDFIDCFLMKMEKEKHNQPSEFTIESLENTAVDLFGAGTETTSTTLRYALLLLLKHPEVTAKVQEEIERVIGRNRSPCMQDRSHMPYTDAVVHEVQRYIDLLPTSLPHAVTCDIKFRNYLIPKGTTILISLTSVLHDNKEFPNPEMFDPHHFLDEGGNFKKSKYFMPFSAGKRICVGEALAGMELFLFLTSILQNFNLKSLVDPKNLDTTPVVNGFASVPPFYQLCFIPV
# CYP2C19 inhib – blockers of cytochrome P450 2C19 activity – biochemical, luminescence, ADME assay, primary screen; CYP2C19 Supersomes, luciferin-H EGE luminescence, 30 min; actives 21% (n = 96,000); P33261; inhibition, % at 5 µM;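 active = CYP2C19 inhibition above a set limit at 5 µM in the primary screen, cut at about 50% in these data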
# Cav32 inh – Cav3.2 calcium influx blockers – cell-based, Fluo-4 calcium fluorescence, FDSS, MLSMR library, primary screen; Voltage-dependent T-type calcium channel subunit alpha-1H (Homo sapiens), O95180; Cav3.2-expressing cells; hits give low values; B-score at 10 µM; actives 4% (n = 100,000);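 active = single-dose well whose peak fluorescence ratio is a statistical outlier from its plate by either plate-standardised score or position-corrected B-score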
# CYP2C19 activ – human CYP2C19 activators, primary screen, biochemical, luminescence. Cytochrome P450 2C19 (Homo sapiens), P33261. recombinant CYP2C19, luciferin-H EGE luminescence; hits give high values; 0 = fully inhibited enzyme, 1 = untreated enzyme. activation factor at 5 µM. 96,000 tested, under 10 active;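 active = activation factor of at least 2 at 5 µM in the primary screen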
# CYP2C9 inhib – blockers of cytochrome P450 2C9 activity – biochemical, luminescence, ADME assay, primary screen; P11712; CYP2C9 Supersomes, luciferin-H conversion; inhibition, % at 5 µM; actives 20% (n = 96,000); AID 777, 2007;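 active = blocking of liver enzyme CYP2C9 beyond about 50% at 5 µM, limit read from the data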
# Numbers stand for hits; n = inactive; x = not tested or not shown.
SMILES,CYP2C9 act,CYP2C19 inhib,Cav32 inh,CYP2C19 activ,CYP2C9 inhib
COc1cc(C2c3c(oc4ccccc4c3=O)C(=O)N2c2ccc(C)cn2)ccc1O (stereo not given),n,n,n,n,68.1
CCOc1ccc(S(=O)(=O)N(CC(=O)N/N=C/c2ccc(-c3ccc([N+](=O)[O-])cc3)o2)c2ccccc2)cc1,n,n,n,n,62.0
CNC(=S)NNC(=O)c1cccc(C(F)(F)F)c1,n,n,x,n,n
COc1ccc2c(C)cc(=O)oc2c1C,2.3,n,n,n,n
Cc1ccc(CCNC(=O)C2CCCN(c3nc4ccccc4o3)C2)cc1 (stereo not given),n,60.9,n,n,50.4
Cc1ccccc1OCCOc1cccc(/C=N/NC(=O)Cc2nnc(N)s2)c1,n,n,n,n,n
O=C(CCCOc1ccccc1)N1CCCCC1,n,56,n,n,n
CCCn1c(SCC(=O)NC2CCCC(C)C2C)n[nH]c1=O (stereo not given),n,n,n,n,n
COc1cc(OC)c(C#N)c(S(=O)Cc2ccccc2)c1 (stereo not given),2.3,99,n,n,n
O=C(CSc1ncccn1)Nn1cnnc1,n,n,n,n,n
COC(=O)c1[nH]nc2c1C(=O)N(Cc1ccccc1)C2=O,n,n,n,n,n
Cc1noc(C)c1COC(=O)CCN1c2ccccc2Sc2ccccc21,n,88,n,n,98
CC1=CCC(C(=O)O)(C(=O)N/N=C/c2cccs2)C(c2ccc([N+](=O)[O-])cc2)C1 (stereo not given),n,n,n,n,n
O=c1c(-c2nnc(SCc3ccc(Cl)cc3)o2)cccn1Cc1ccccc1,n,90.7,n,n,n
CC(C)(C)[C@H]1C=C(C(=O)NC2CC2)O[C@@H](OCc2ccc(CO)cc2)C1,x,x,n,x,x
Cc1ccc(NC(=O)CN(C)C(=O)CSc2nc3ccccc3c(=O)n2Cc2ccco2)cc1,n,n,x,n,79
Cc1csc(NC(=O)CSc2nnc(-c3ccc(S(=O)(=O)N4CCCC4)cc3)o2)n1,n,n,n,n,61
CC(=O)C1=C(C)NC(SCC(=O)c2ccc(F)cc2)=C(C#N)C1c1ccco1 (stereo not given),n,97.8,n,n,79.7
O=C(c1cc2nc(-c3ccco3)cc(C(F)(F)F)n2n1)N1CCCc2ccccc21,n,n,n,n,n
Clc1ccc(Sc2cc(N3CCOCC3)nc(-c3ccccc3)n2)cc1,n,n,n,n,n
N#CC1=C(N)NC(SCc2ccccc2)=C(C#N)C12CCCCC2,n,100,x,n,100
NC(=O)c1ncc(C(F)(F)F)cc1Oc1cccc(F)c1,n,n,n,n,n
O=S(=O)(NC1CC1)c1ccc(S(=O)(=O)N2CCCc3ccccc32)cc1,n,90,n,n,78
O=C(NCCCN1CCOCC1)c1cccs1,n,n,n,n,n
CCOC(=O)c1cc(=O)n(Cc2ccccc2C)c2ccccc12,n,n,n,n,n
SMILES,CYP2C9 act,CYP2C19 inhib,Cav32 inh,CYP2C19 activ,CYP2C9 inhib
CCOC(=O)Cn1nnnc1C(CC)N(Cc1cc2c(C)cc(C)cc2[nH]c1=O)C1CCCC1 (stereo not given),n,n,x,n,n
Cc1ccc(-c2nnc(SCC(=O)Nc3ccc(S(=O)(=O)N4CCCCCC4)cc3)o2)cc1,n,n,n,n,n
CCN(CC)S(=O)(=O)c1ccc2oc(C(=O)NC3CCCc4ccccc43)c(C)c2c1 (stereo not given),n,n,n,n,59
CCn1cc([N+](=O)[O-])c(C(=O)Nc2ccc3c(c2)OCCO3)n1,n,n,n,n,n
Cc1ccc(C(=O)c2cc(C)sc2NC(=O)CN2CCN(C(=O)c3ccco3)CC2)cc1,n,n,n,n,n
Cc1cc(NC(=O)COn2nnc3ccc(Cl)cc32)no1,n,n,x,n,77.2
CCN(Cc1ccccc1)S(=O)(=O)c1ccc(S(=O)(=O)N(Cc2ccccn2)Cc2ccco2)cc1,n,n,n,n,n
Cc1c(NC(=O)CSc2nnc3c4ccccc4n(CCc4ccccc4)c3n2)c(=O)n(-c2ccccc2)n1C,n,n,n,n,n
CCOC(=O)Cc1csc(SCC(=O)Nc2cccc(C#N)c2)n1,n,66.1,n,n,79.9
C/C=C(/C)C(=O)Nc1cccc(C2=NOC3(C2)C[C@@H](C(N)=O)N(C(=O)CCCCC)C3)c1 (stereo not given in full),x,x,n,x,x
Cc1cc(=O)oc2cc(OCC(=O)NCc3ccco3)ccc12,x,x,n,x,x
COC(=O)Cc1c(O)ccn(Cc2ccccc2OC)c1=O,n,n,n,n,n
O=C(NCCc1cn2ccccc2n1)c1ccccc1F,n,n,n,n,n
CCOc1cc(CNCCc2ccc(S(N)(=O)=O)cc2)cc(Cl)c1OCc1ccccc1,n,n,n,n,n
CCOC(=O)CSc1nc2ccccc2c(=O)n1CCN1CCOCC1,x,x,n,x,x
O=C(CN(Cc1ccc(Cl)c(Cl)c1)S(=O)(=O)c1ccccc1)N/N=C\c1ccc2c(c1)OCO2,n,n,n,n,64.8
O=C(NCc1ccccc1)c1ccc2c(c1)C(=O)N(CC1CCCO1)C2=O (stereo not given),n,n,n,n,n
CCCc1noc2c1/C(=N\O)CC(CC(C)SCC)C2 (stereo not given),n,72.6,n,n,98.0
CC(=O)NC1CC2CCCC(C1)N2CC(=O)N1CCCc2ccccc21 (stereo not given),x,x,n,x,x
Cn1cccc1Cc1nnc(SCC(=O)Nc2ccc3c(c2)OCCO3)n1-c1ccc(F)cc1,n,n,-7.7,n,n
CCn1c(Cc2ccccc2)nnc1SCC(=O)Nc1nnc(-c2ccccc2)s1,n,n,n,n,n
S=c1oc(-c2ccncc2)nn1CCc1ccncc1,n,99,n,n,85
COc1ccc(-c2cc(C(=O)NCCCn3ccnc3)no2)cc1OC,n,65.2,n,n,50.4
COc1ccc(NC(=O)C(C)NS(=O)(=O)c2ccccc2)cc1Cl (stereo not given),n,87,n,n,n
CC1CCN(C(=O)c2[nH]cnc2C(=O)N[C@@H](C)C(=O)OC(C)(C)C)CC1,x,x,n,x,x
SMILES,CYP2C9 act,CYP2C19 inhib,Cav32 inh,CYP2C19 activ,CYP2C9 inhib
Cc1cc(=O)n2nc(-c3ccc(C(F)(F)F)cc3)sc2n1,n,n,n,n,n
COc1cc(C2c3c(n[nH]c3C)C(=O)N2c2ccc(C)cc2)ccc1O (stereo not given),n,n,n,n,n
Cn1nc(-c2ccccc2)c(C(=O)Nc2ccc(Cl)cc2)c1Cl,n,63,n,n,n
C=CCn1c(SCC(=O)NCCCC)nc2scc(-c3ccco3)c2c1=O,x,x,-2.74,x,x
CC(=O)c1c(C)[nH]c(C(=O)N2CCc3ccccc32)c1C,n,68.9,n,n,69.3
Cc1ccc(-c2nnc(N3CCOCC3)c3ccccc23)cc1S(=O)(=O)NCC1CCCO1 (stereo not given),n,n,n,n,71.3
COc1cccc(-c2ccc(C#N)c(OC(=O)c3c(Cl)cccc3Cl)n2)c1,n,n,n,n,51
CCc1ccc(CNCCNCC(C)O)cc1 (stereo not given),n,n,n,n,n
CCCCNC(=O)CSc1nc2ccccc2c(=O)n1CC1COc2ccccc2O1 (stereo not given),n,70,n,n,n
COc1ccc(Cl)cc1NC(=O)CN(C)C1CCCCC1,2.3,86,n,n,n
OCCn1c(SCCOc2ccccc2F)nc2ccccc21,n,94,n,n,52
OCC1(O)OC[C@@H](O)[C@H]1O (stereo not given in full),x,x,n,x,x

# Assay outcomes: PubChem BioAssay, several laboratories
